Screens as filed in PubChem BioAssay.
tim23-1 inh – growth inhibitors of tim23-1 mutant yeast, primary screen, luminescence, uHTS; S. cerevisiae tim23-1 growth, BacTiter-Glo luminescence, 24 h; inhibition, % at 20 µM; 330,000 compounds, 1.3% hits; AID 463212, 2010;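 active = growth inhibition of the mutant yeast at or above 50%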;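 also: temperature-sensitive mutant grown at 25 °C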
SKKanGAS inh – S. pyogenes SKKanGAS growth inhibitors in kanamycin, primary screen, streptokinase expression inhibitor project, SKKanGAS strain, BacTiter-Glo luminescence; 6 h; inhibition, % at 7.5 µM; 300,000 compounds, 1.3% hits; AID 1662, 2009;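 active = mean replicate score, as percent of positive control median, at least 50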;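 also: strain carries kanamycin resistance gene driven by streptokinase promoter and grows in 40 µg/ml kanamycin; loss of luminescence reflects streptokinase promoter inhibition or plain growth inhibition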
PfHsp90 yeast 2 – growth inhibition of PfHsp90-expressing yeast, primary screen, antimalarial PfHsp90 inhibitor project, S. cerevisiae, BacTiter-Glo luminescence, single point, set 2 | BacTiter-Glo ATP, 48 h; yeast lacking PDR1 and PDR3 efflux regulators | inhibition, % at 9.4 µM | 310,000 compounds, 0.32% hits | AID 504621, 2011;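 active = every replicate shows inhibition above about 80%, whatever the replicate mean, limit read from the data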
TIM10 inh – growth inhibitors of isogenic TIM10 control yeast, primary screen, counter-screen for tim10-1 yeast inhibitor project, luminescence, uHTS; S. cerevisiae TIM10 strain growth, BacTiter-Glo luminescence, 24 h; AID 463195, 2010; 330,000 compounds, 1.4% hits; inhibition, % at 10 µM;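 active = inhibition of 40% or more at the single tested concentration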;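 also: wild-type TIM10 isogenic control strain grown at permissive 25 °C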
tim10-1 inh – growth inhibitors of tim10-1 mutant yeast, primary screen, luminescence, uHTS | AID 463190, 2010 | S. cerevisiae tim10-1 ts strain growth, BacTiter-Glo, 24 h | inhibition, % at 20 µM | 330,000 compounds, 2.2% hits;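 active = inhibition of at least 40%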;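 also: mutant grown at 25 °C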
tim10-1 conf – growth inhibitors of tim10-1 mutant yeast, confirmation, single concentration, luminescence, S. cerevisiae. shares compounds with tim10-1 inh. S. cerevisiae tim10-1 ts strain growth, BacTiter-Glo, 24 h. inhibition, % at 20 µM. 7,400 compounds, 56% hits;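 active = inhibition of yeast growth at or above a set limit in either of two repeat tests at 20 µM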;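 also: tim10-1 mutant grown at permissive 25 °C to find synthetic lethal compounds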
tim10 confirm – growth inhibitors of wild-type TIM10 yeast, confirmation, counter-screen for tim10-1 synthetic lethality project, single concentration, luminescence, S. cerevisiae; shares compounds with TIM10 inh; S. cerevisiae tim10 strain growth, BacTiter-Glo luminescence, 24 h; inhibition, % at 10 µM; 4,600 compounds, 63% hits; AID 463215, 2010;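 active = inhibition of yeast growth at or above a set limit in either of two replicates at 10 µM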; also: this counterscreen used the strain with wild-type TIM10
tim23-1 conf – tim23-1 mutant yeast growth inhibitors, confirmation, luminescence, single concentration. shares compounds with tim23-1 inh. S. cerevisiae tim23-1 growth, BacTiter-Glo luminescence, 24 h. 4,400 compounds, 83% hits. inhibition, % at 20 µM;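 active = inhibition above about 39% in either of two replicate wells at 20 µM, limit read from the data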;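 also: temperature-sensitive tim23-1 mutant grown at 25 °C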
A number is an active result. Sampled rows, rich in hits. Any-hit rate of the full collection: about 4.4%.

What do the screens show for `CCOC(=O)C1=C(C)N=c2s/c(=C/c3ccc(OCC(=O)O)c(OC)c3)c(=O)n2C1c1ccc(Cl)cc1` (stereo unspecified)?
tim23-1 inh: 50; SKKanGAS inh: 52; PfHsp90 yeast 2: inactive; TIM10 inh: inactive; tim10-1 inh: 56; tim10-1 conf: 46; tim23-1 conf: 53

What do the screens show for `COc1ccc(CN(Cc2nc3ccccc3c(=O)[nH]2)C(=O)NC2CCCCC2)cc1`?
tim23-1 inh: inactive; SKKanGAS inh: inactive; PfHsp90 yeast 2: inactive; TIM10 inh: inactive; tim10-1 inh: inactive

Results for COc1cc(C=O)c(Br)cc1OC1CCCC1 ?
tim23-1 inh: 56; SKKanGAS inh: inactive; PfHsp90 yeast 2: inactive; TIM10 inh: 45; tim10-1 inh: 48; tim10-1 conf: 33; tim10 confirm: 34; tim23-1 conf: 53

Results for CCN(C(=O)CCCCC(=O)N(CC)c1ccccc1)c1ccccc1 ?
tim23-1 inh: inactive; SKKanGAS inh: inactive; PfHsp90 yeast 2: inactive; TIM10 inh: inactive; tim10-1 inh: inactive

Results for COc1ccccc1-c1cc(C(F)(F)F)nc(S(=O)(=O)CCCC(=O)Nc2cc(C)on2)n1 ?
tim23-1 inh: inactive; SKKanGAS inh: inactive; PfHsp90 yeast 2: inactive; TIM10 inh: inactive; tim10-1 inh: inactive

What do the screens show for `CC12CCC(C/C1=N/OC(=O)c1cccc([N+](=O)[O-])c1)C2(C)C` (stereo unspecified)?
tim23-1 inh: 70; SKKanGAS inh: inactive; PfHsp90 yeast 2: inactive; TIM10 inh: 62; tim10-1 inh: 42; tim10-1 conf: 66; tim10 confirm: 72; tim23-1 conf: 75

How did Cc1ccc2c(c1)C(=O)C(=O)N2CCOc1ccccc1 do in these assays?
tim23-1 inh: inactive; SKKanGAS inh: inactive; PfHsp90 yeast 2: inactive; TIM10 inh: inactive; tim10-1 inh: inactive

What do the screens show for `COc1ccc(/C=C/c2nc3ccccc3n2C)cc1`?
tim23-1 inh: 66; SKKanGAS inh: 66; PfHsp90 yeast 2: inactive; TIM10 inh: 70; tim10-1 inh: 57; tim10-1 conf: 49; tim10 confirm: 67; tim23-1 conf: 47

What do the screens show for `O=C(N/N=C/C(Cl)=C\c1ccccc1)c1ccco1`?
tim23-1 inh: inactive; SKKanGAS inh: inactive; PfHsp90 yeast 2: inactive; TIM10 inh: inactive; tim10-1 inh: inactive

How did Cc1nn(-c2cccc(C(F)(F)F)c2)c(Cl)c1/C=N/Nc1cccc(C(=O)O)c1 do in these assays?
SKKanGAS inh: inactive; PfHsp90 yeast 2: inactive

Results for CCOC(=O)N1CCN(C(=O)COC(=O)Cc2ccc(Cl)cc2)CC1 ?
tim23-1 inh: inactive; SKKanGAS inh: inactive; PfHsp90 yeast 2: inactive; TIM10 inh: inactive; tim10-1 inh: inactive

How did O=C(COC(=O)c1ccccc1O)Nc1cccc(S(=O)(=O)N2CCCC2)c1 do in these assays?
tim23-1 inh: inactive; PfHsp90 yeast 2: inactive; TIM10 inh: inactive; tim10-1 inh: inactive

What do the screens show for `COc1ccc(N2CCN(C(=O)COC(=O)COc3cc(C)cc(C)c3)CC2)cc1`?
tim23-1 inh: inactive; SKKanGAS inh: inactive; PfHsp90 yeast 2: inactive; TIM10 inh: inactive; tim10-1 inh: inactive

Results for CCOCCCn1c(SCC(=O)Nc2ccc3[nH]c(=O)[nH]c3c2)nc2ccccc2c1=O ?
tim23-1 inh: inactive; SKKanGAS inh: inactive; PfHsp90 yeast 2: inactive; TIM10 inh: inactive; tim10-1 inh: inactive

How did CCOC(=O)c1c(C)oc2c(F)c(F)c(F)c(F)c2c1=O do in these assays?
tim23-1 inh: 74; SKKanGAS inh: inactive; TIM10 inh: inactive; tim10-1 inh: 42; tim10-1 conf: inactive; tim23-1 conf: 48

What do the screens show for `COc1ccc2oc(/C=C/N(C)C)c(C(=O)c3ccc(Cl)cc3)c2c1`?
tim23-1 inh: 50; SKKanGAS inh: inactive; PfHsp90 yeast 2: 112; TIM10 inh: inactive; tim10-1 inh: 45; tim10-1 conf: inactive; tim23-1 conf: 51

What do the screens show for `CC(C)(C)C(=O)OC/C(N)=N/OC(=O)c1ccc(Cl)c(Cl)c1`?
tim23-1 inh: 84; SKKanGAS inh: inactive; PfHsp90 yeast 2: inactive; TIM10 inh: 77; tim10-1 inh: 63; tim10-1 conf: 42; tim10 confirm: 86; tim23-1 conf: 69

What do the screens show for `Cc1cc(NCCCn2ccnc2)n2ncc(-c3ccc(Cl)cc3)c2n1`?
tim23-1 inh: inactive; SKKanGAS inh: inactive; PfHsp90 yeast 2: inactive; TIM10 inh: inactive; tim10-1 inh: 40.9; tim10-1 conf: inactive

Results for O=C(CNC(=O)c1cccc(Cl)c1)NCCCSc1ccccc1 ?
tim23-1 inh: inactive; SKKanGAS inh: inactive; PfHsp90 yeast 2: inactive; TIM10 inh: inactive; tim10-1 inh: inactive

Results for Cc1cc(C)nc(N/N=C/c2ccc(Cl)cc2)n1 ?
tim23-1 inh: inactive; SKKanGAS inh: inactive; PfHsp90 yeast 2: inactive; TIM10 inh: inactive; tim10-1 inh: inactive

How did c1csc(CNc2nc(-c3cccs3)nc3ccccc23)c1 do in these assays?
tim23-1 inh: 57; SKKanGAS inh: inactive; PfHsp90 yeast 2: inactive; TIM10 inh: 42; tim10-1 inh: 51; tim10-1 conf: 44; tim10 confirm: inactive; tim23-1 conf: 52

How did COC(=O)N/N=C/c1ccc([N+](=O)[O-])s1 do in these assays?
tim23-1 inh: 83; SKKanGAS inh: inactive; PfHsp90 yeast 2: inactive; TIM10 inh: inactive; tim10-1 inh: 42; tim10-1 conf: 33; tim23-1 conf: 88

Results for O=C(Nc1ccc(N2CCN(Cc3ccccc3F)CC2)cc1)c1ccccc1[N+](=O)[O-] ?
tim23-1 inh: inactive; SKKanGAS inh: inactive; PfHsp90 yeast 2: inactive; TIM10 inh: inactive; tim10-1 inh: inactive

What do the screens show for `CCCOc1ccccc1/C=C(\C#N)C(=O)Nc1cccnc1`?
tim23-1 inh: 85; SKKanGAS inh: inactive; PfHsp90 yeast 2: inactive; TIM10 inh: 54; tim10-1 inh: 73; tim10-1 conf: 48; tim10 confirm: 46; tim23-1 conf: 71

What do the screens show for `Cc1ccc(C(=O)N/N=C/c2cccc(OC(=O)/C=C/c3ccco3)c2)cn1`?
tim23-1 inh: inactive; SKKanGAS inh: inactive; PfHsp90 yeast 2: inactive; TIM10 inh: inactive; tim10-1 inh: inactive

Results for CCOC(=O)N=Nc1c2ccccc2c2nc3no[nH]c3nc12 ?
tim23-1 inh: 55.2; SKKanGAS inh: inactive; PfHsp90 yeast 2: 107.7; TIM10 inh: 86.0; tim10-1 inh: 76.1; tim10-1 conf: 80.7; tim10 confirm: 95.8; tim23-1 conf: 81.2
